Assay outcomes as filed in PubChem BioAssay.
An excerpt weighted towards active compounds, which were near 2.3% of everything screened.
V-ATPase pH: regulators of yeast V-ATPase proton transport | 0.37% of 350,000 active | S. cerevisiae, pHLuorin cytosolic pH fluorescence | response, % at 10 µM; in the data active means response mostly above about 7.3%, no sharp cut-off; inactive means mostly below about 5.4%; further: actives read high
ADAM17 inh: inhibitors of human ADAM17. recombinant ADAM17, EDANS/DABCYL FRET peptide cleavage. inhibition, % at 6.95 µM. 0.83% of 370,000 active;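 active means inhibition above the mean of compounds lying between control limits plus 3 SD, set per campaign, cut at about 8.5% in these data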;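 further: 0% = DMSO-only wells as the low control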
Target sequence (P78536 215-824 limits assumed): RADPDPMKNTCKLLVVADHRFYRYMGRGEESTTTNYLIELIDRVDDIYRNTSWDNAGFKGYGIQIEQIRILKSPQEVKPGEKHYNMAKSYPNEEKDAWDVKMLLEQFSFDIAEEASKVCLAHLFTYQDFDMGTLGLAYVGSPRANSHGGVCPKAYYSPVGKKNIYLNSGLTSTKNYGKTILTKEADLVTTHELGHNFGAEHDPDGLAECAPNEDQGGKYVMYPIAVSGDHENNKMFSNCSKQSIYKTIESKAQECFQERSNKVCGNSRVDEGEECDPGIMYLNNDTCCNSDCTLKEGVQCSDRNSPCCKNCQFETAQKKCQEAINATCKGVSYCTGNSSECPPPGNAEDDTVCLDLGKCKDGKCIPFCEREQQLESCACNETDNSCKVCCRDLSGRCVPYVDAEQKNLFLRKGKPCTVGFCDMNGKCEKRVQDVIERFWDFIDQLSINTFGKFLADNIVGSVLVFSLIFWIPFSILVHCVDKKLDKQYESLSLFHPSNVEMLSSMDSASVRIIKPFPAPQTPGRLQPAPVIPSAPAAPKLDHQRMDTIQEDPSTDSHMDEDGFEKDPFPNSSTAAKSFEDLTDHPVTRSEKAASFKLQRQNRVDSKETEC
ADAM10 inh: ADAM10 inhibition, QFRET primary screen; recombinant ADAM10, EDANS/DABCYL FRET peptide cleavage, 3 h; 0.62% of 370,000 active; O14672; inhibition, % at 7 µM;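 active means inhibition above a per-campaign cutoff equal to the mean of compounds falling between control-based bounds plus 3 SD, cut at about 20% in these data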;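 further: 0% = DMSO wells while the 100% control is not disclosed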
KLK7 zymogen act: activates the human kallikrein-7 zymogen. purified proKLK7, EDANS-DABCYL substrate fluorescence; 100% is mature enzyme control, 0% vehicle. activation, % at 7 µM. 0.9% of 370,000 active;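 active means activation above the mean of all tested compounds plus 3 SD, computed per campaign excluding outliers beyond control limits, cut at about 13% in these data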
An asterisk follows results filed as active; i = inactive; . = no result given.

SMILES	V-ATPase pH	ADAM17 inh	ADAM10 inh	KLK7 zymogen act
C[C@@H]1COc2cc(N3CCOCC3)ccc2S(=O)(=O)N1	.	0.9	1.1	-0.3
CCCn1nc(C(=O)OCC(=O)Nc2ccc(C)cc2)c2ccccc2c1=O	0.1	1.2	-11.3	0.8
CC1=NN(c2ccccc2)C(=O)/C1=C/c1ccc(Cl)cc1	-1.2	3.9	24.7*	0.1
C[C@H]1CN([C@@H](C)CO)C(=O)c2cccc(NC(=O)Nc3ccc(C(F)(F)F)cc3)c2O[C@@H]1CN(C)S(=O)(=O)c1ccc(Cl)cc1	-0.8	9.2*	24.1*	0.8
Cc1ccc(C)c(S(=O)(=O)ON2C(=O)c3ccccc3C2=O)c1	2.0	-9.6	-31.0	0.4
O=S1(=O)N[C@@H](Cc2ccccc2)COc2cccc(N3CCCCC3)c21	.	1.7	-2.4	-0.2
CCOC(=O)C1C(=O)NC(N2CCCCC2)=NC1c1ccco1 (stereo unspecified)	14.9*	1.7	1.8	0.0
COc1ccc(N2CCN(C(=O)COC(=O)CCS(=O)(=O)c3ccc(C)cc3)CC2)cc1	15.0*	2.5	11.3	-0.5
O=S(=O)(c1ccc(F)c(F)c1)N1CCN(CCc2ccccc2)CC1	9.6*	-2.7	11.9	0.2
CCCCn1c(SCC(=O)NCc2ccco2)nc2ccc(N3CCOCC3)cc2c1=O	2.0	-62.4	-204.8	14.9*
O=C(Nc1ccc(F)c(F)c1)c1cc(S(=O)(=O)N2CCN(c3ccccn3)CC2)ccc1F	-0.9	9.6*	10.2	0.0
CCOC(=O)C1=CCN(S(=O)(=O)c2ccc(Cl)cc2)C1c1cccc(F)c1 (stereo unspecified)	.	2.1	2.3	0.2
N#CCCN(C(=O)COC(=O)c1ccc(S(=O)(=O)Nc2ccccc2)cc1)c1ccccc1	-0.6	2.5	6.6	-0.4
Nc1nc(SCc2ccc(Cl)cc2Cl)nc2nc3c(cc12)CCCC3	127.7*	-10.8	-27.7	-1.1
CCCCN1C(=O)C(=O)N(c2ccccc2)C1=S	8.8*	0.6	-0.8	-0.6
Cc1ccc(NC(=O)COC(=O)C2(C)CC2(Cl)Cl)cc1S(=O)(=O)N1CCOCC1 (stereo unspecified)	23.2*	0.6	-0.5	0.2
COc1ccc(CN2CCC(CNC(=O)Nc3ccc(C)c(F)c3)CC2)cc1	.	0.7	2.9	0.1
Cc1ccc(S(=O)(=O)N2CCCC2C(=O)N2CCc3ccccc3C2)cc1 (stereo unspecified)	.	2.3	4.4	-0.4
CCCc1cc(=O)oc2cc(OCC(=O)N(C)C)c(Cl)cc12	26.0*	-2.1	-4.5	0.3
CC(=O)Nc1cc(OC(C)=O)c2nonc2c1OC(C)=O	-3.0	-22.1	-72.9	40.0*
CC(C)CNC(=O)c1coc(=O)c(Br)c1	2.2	-126.0	-491.7	27.4*
O=C1c2ccccc2-c2c1cccc2C(=O)N1CCCCCC1	14.9*	-0.9	4.9	-0.2
O=C(CSc1ccc2nnc(-c3ccc(Cl)cc3)n2n1)N1CCCC1	13.9*	-3.7	-15.6	1.4
O=C1NCCN1CCN1CCC(c2cn(-c3ccc(F)cc3)c3ccc(Cl)cc23)CC1	.	3.2	-2.1	1.3
O=S1(=O)c2c(NCc3ccco3)cccc2Oc2ccccc2CN1Cc1cn(Cc2ccccc2C(F)(F)F)nn1	.	-1.8	-9.7	-2.0
SMILES	V-ATPase pH	ADAM17 inh	ADAM10 inh	KLK7 zymogen act
CCC(C(=O)OCC(=O)N1C(C)CCCC1C)c1ccccc1 (stereo unspecified)	284.3*	0.6	12.6	-0.6
COc1cc2c(c(OC)c1OC)-c1c(cc(OC)c(OC)c1OC)C[C@H](C)[C@H](C)C2	-1.7	-1.2	-0.1	-0.6
CCN(CC)C(=O)C1CCCN(C(=O)Nc2ccc3nsnc3c2)C1 (stereo unspecified)	1.4	-112.8	-431.4	19.1*
Cc1nn(C)cc1CN(C)C(=O)c1cc2nc(-c3ccco3)cc(C(F)(F)F)n2n1	3.5	-62.9	-213.9	15.7*
Nc1nc(-c2ccccn2)nc(N)c1Cc1ccc(Cl)cc1Cl	10.9*	-21.4	-45.8	-0.3
CCCC(=O)Nc1ccc(S(=O)(=O)N2CCC(c3nc4ccccc4[nH]3)CC2)cc1	19.9*	1.7	-0.9	0.2
CN(C)C(=O)CN1c2cccc3cccc(c23)S1(=O)=O	-1.4	-85.3	-206.5	7.2
O=C(CCl)Nc1ccc(C(=O)NCC2COc3ccccc3O2)cc1 (stereo unspecified)	.	4.0	3.0	1.0
Fc1ccc(-c2nnn(Cc3ccc(F)cc3Cl)n2)cc1	0.6	1.4	3.0	0.2
COC(=O)C1=C(C)N(CCCC(=O)O)C(=O)NC1c1ccccc1OS(=O)(=O)c1ccccc1[N+](=O)[O-] (stereo unspecified)	-6.3	-1.7	-6.0	-1.1
CCc1nnc(N/N=C/c2ccc(N3CCC(C)CC3)c([N+](=O)[O-])c2)n1N	16.2*	2.5	1.9	0.5
Cc1cc(S(=O)(=O)ON2C(=O)c3ccccc3C2=O)ccc1F	11.1*	-39.6	-120.9	-0.1
CN(CC(=O)Nc1ccc(F)cc1)C(=O)CSc1nc2ncc(Cl)cc2[nH]1	74.1*	-1.0	-2.4	-0.2
CN1CCCCC(NC(=O)c2ccc(F)c(F)c2)C1=O (stereo unspecified)	.	-2.9	2.3	0.0
Cc1onc(-c2ccccc2Cl)c1C(=O)Nc1cccc(S(=O)(=O)N2CCOCC2)c1	-2.1	0.0	-16.5	0.2
S=C(NN=C(c1ccccc1)c1ccccn1)N(Cc1ccccn1)Cc1ccccn1	0.0	71.8*	78.3*	0.3
COc1cc(C2C(C#N)=C(N)OC3=C2C(=O)CCC3)c([N+](=O)[O-])cc1OC (stereo unspecified)	1.2	-34.8	-149.6	25.1*
O=C(Nc1cccc2c1CCCC2)c1cc([N+](=O)[O-])ccc1Cl	9.7*	-2.9	-6.1	-0.5
Cc1cccc(NC(=O)C2CCCN2S(=O)(=O)c2cccnc2)c1C (stereo unspecified)	.	-0.6	2.0	0.9
Cc1ccc(-c2cc(C(=O)NN=Cc3sccc3C)[nH]n2)cc1C	.	-1.9	-10.6	-0.8
CCCN(CCC)CCCNC(=O)c1cc2cc3ccc(OC)cc3nc2o1	-1.8	i	i	61.4*
COc1ccc(N/C(=C\C(=O)c2ccccc2)c2ccccc2)cc1OC	.	-1.0	-4.6	0.4
CC1=C[C@@H]2[C@H]3C(=O)N(Cc4ccccc4)C(=O)[C@H]3[C@@H]1[C@@H]1O[C@@]3(C(=O)N(C)c4ccccc43)C3=C(CCCC3=O)N21	.	-1.5	-3.9	0.9
OC(c1cccc(Cl)c1)c1nc(-c2ccccc2)cs1 (stereo unspecified)	.	0.2	3.1	-0.4
COC(=O)c1ccsc1NS(C)(=O)=O	.	-2.5	-34.1	0.0
Cn1c(=O)c([N+](=O)[O-])c(Cl)c2ccccc21	32.3*	-3.6	-0.3	-0.8
Cc1cccc(NC(=O)Cc2noc3ccccc23)c1	-4.4	-0.5	12.0	-0.1
COc1ccccc1-c1csc(C(NC(C)=O)c2cccc(F)c2)n1 (stereo unspecified)	.	-5.1	-8.6	0.1
CCn1c(=O)c2cc(C(=O)NCC(OC)OC)sc2c2ccccc21	-0.1	-157.8	-441.5	0.6
